Measurements reported in PubChem BioAssay.
Entries with a potency or affinity are not part of this list. Inconclusive results are not listed. Active and inactive are the calls of the source. Unless noted, no rule for the calls is given here.

What was measured:
[1] = RMG-1 ovarian cancer cell viability loss – cherry-pick, dose response (AID 687029;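 active = signal drop whose fitted half-maximal concentration is at most twice the top valid dose, in every test run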;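 also: cells exposed to compound for 96 hours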)
[2] = IOSE-T80 viability loss, PAX8-independent line – cell-based, cherry-pick, selectivity assay for PAX8 inhibitor project, dose response (AID 687032;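 active = fitted half-maximal concentration for viability loss no higher than twice the top valid dose, in every repeat run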;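 also: cells exposed to compound for 96 h before reading; 0% = neutral control wells and -100% = 2 µM mitoxantrone kill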)
[3] = general cell-killing toxicity readout – plate reader, dry powder samples, cytotoxicity control for PAX8 inhibitor project, dose response (AID 743021)
[4] = IGROV1 cell killing – plate reader, dry powder samples, PAX8 inhibitor project, dose response (AID 743043);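 also: more negative means fewer viable cells or more cytotoxicity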
[5] = OVCAR-3 cell viability loss – plate reader, dry powder samples, PAX8 inhibitor project, dose response (AID 743044); conditions: max activity: at 35 µM, stronger effect = lower value unless noted
[6] = toxicity toward immortalized ovarian surface epithelium – cell-based, plate reader, dry powder samples, cytotoxicity control for PAX8 inhibitor project, dose response (AID 743045);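 also: 0% = neutral control median and -100% = positive control median; more negative values mean more cell killing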
[7] = A2780 cell killing – plate reader, dry powder samples, cytotoxicity control, dose response (AID 743046);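 also: 0% = neutral control wells and -100% = cytotoxic reference compound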
[8] = A549 cell cytotoxicity, dose response, cytotoxicity control, plate reader, cherry-pick, antagonist series (AID 743412);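 also: 0% = neutral control wells and -100% = positive control wells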
[9] = toxicity toward HepG2 liver cells – cell-based, plate reader, cherry-pick, antagonist series, cytotoxicity control, dose response (AID 743416);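 also: 0% = neutral control wells and -100% = positive control wells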
[10] = OVCAR8 cell viability loss – plate reader, dry powder samples, PAX8 project, dose response (AID 743197)

Measured: max activity

Cc1ccccc1OCC(=O)Nc1cccc(C(=O)O)c1
not listed: [10]
inactive: all other assays above

C[C@@H]1CN([C@H](C)CO)S(=O)(=O)c2ccc(C#Cc3ccncc3)cc2O[C@H]1CN(C)C(=O)C1CCCCC1
not listed: [5] | [8] | [9]
inactive: all other assays above

C[C@@H]1CCCCO[C@H](CN(C)C(=O)Nc2ccc(F)cc2)[C@@H](C)CN([C@@H](C)CO)C(=O)c2cc(NS(=O)(=O)c3ccc(Cl)cc3)ccc2O1
inactive: [1] | [2] | [3] | [4] | [6] | [7]

C[C@@H]1CCCCO[C@H](CN(C)S(=O)(=O)c2ccc(Cl)cc2)[C@H](C)CN([C@@H](C)CO)C(=O)c2cc(NS(=O)(=O)c3ccc(F)cc3)ccc2O1
inactive: [1] | [2] | [3] | [4] | [5] -23.5% [at 8 µM, stronger effect = lower value] | [6] | [7] | [10]

C[C@@H]1CN([C@H](C)CO)C(=O)c2cc(NC(=O)Nc3ccc(F)cc3)ccc2O[C@@H](C)CCCCO[C@H]1CN(C)S(=O)(=O)c1ccccc1
not listed: [5] | [8] | [9]
inactive: all other assays above

C[C@@H]1CN([C@@H](C)CO)C(=O)c2cc(NC(=O)Nc3ccc(F)cc3)ccc2O[C@@H](C)CCCCO[C@@H]1CN(C)Cc1ccc(C(F)(F)F)cc1
inactive: [1] | [2] | [3] | [4] | [6]

CC1(C)CC(=O)c2sc(NC(=O)CCS(=O)(=O)c3ccccc3)nc2C1
inactive: [1] | [2] | [3] | [4] | [5] | [7]

C[C@H]1CN([C@@H](C)CO)S(=O)(=O)c2ccc(C#CC3CCCC3)cc2O[C@@H]1CN(C)Cc1cccnc1
inactive: [1] | [2] | [3] | [4] | [6] | [7]

C[C@@H]1CCCCO[C@@H](CN(C)C(=O)Nc2ccc(C(F)(F)F)cc2)[C@H](C)CN([C@@H](C)CO)C(=O)c2cc(NC(=O)Nc3ccc(C(F)(F)F)cc3)ccc2O1
inactive: [1] | [2] | [3] | [4] | [5] -30.2% | [6] | [7] | [10]

C[C@@H]1CN([C@H](C)CO)C(=O)c2cc(NC(=O)Nc3ccc(C(F)(F)F)cc3)ccc2O[C@@H](C)CCCCO[C@H]1CN(C)S(=O)(=O)c1ccc(F)cc1
inactive: [1] | [2] | [3] | [4] | [5] -20.5% [at 8 µM, stronger effect = lower value] | [6] | [7] | [10]

C[C@@H]1CN([C@@H](C)CO)C(=O)Cc2cc(NC(=O)NC3CCCCC3)ccc2O[C@H]1CN(C)Cc1ccc(-c2ccccc2)cc1
inactive: [1] | [2] | [3] | [4] | [6]

C[C@@H]1CCCCO[C@H](CN(C)CC2CCCCC2)[C@H](C)CN([C@@H](C)CO)C(=O)c2cc(NS(=O)(=O)c3ccc(Cl)cc3)ccc2O1
inactive: [1] | [2] | [3] | [4] | [5] 13.1% [at 0.5 µM, stronger effect = lower value] | [6] | [7] | [10]

C[C@H]1CCCCO[C@@H](CN(C)Cc2ccc(C(F)(F)F)cc2)[C@@H](C)CN([C@@H](C)CO)C(=O)c2cc(NC(=O)Nc3ccc(F)cc3)ccc2O1
inactive: [1] | [2] | [3] | [4] | [6] | [7]

C[C@H](CO)N1C[C@H](C)[C@H](CN(C)Cc2ccc(C(F)(F)F)cc2)OCCCC[C@H](C)Oc2ccc(NC(=O)CCC(F)(F)F)cc2C1=O
inactive: [1] | [2] | [3] | [4] | [6] | [7]

CS(=O)(=O)Nc1ccc2c(c1)[C@@H]1C[C@H](CC(=O)NCc3ccc(Oc4ccccc4)cc3)O[C@@H](CO)[C@@H]1O2
not listed: [5] | [8] | [9]
inactive: all other assays above

CCCN(C)C[C@H]1OCCCC[C@@H](C)Oc2ccc(NC(=O)Nc3ccc(C(F)(F)F)cc3)cc2C(=O)N([C@H](C)CO)C[C@H]1C
inactive: [1] | [2] | [3] | [4] | [5] 9.68% [at 1 µM, stronger effect = lower value] | [6] | [7] | [10]

O=C(Nc1ccccc1)N1CCCCN2[C@H](C1)[C@@H](c1ccc(C#Cc3ccccc3)cc1)[C@@H]2CO
inactive: [1] | [2] | [3] | [4] | [6] | [7]

Cc1noc(C)c1S(=O)(=O)Nc1ccc2c(c1)C(=O)N([C@@H](C)CO)C[C@H](C)[C@@H](CN(C)C(=O)Nc1ccc(C(F)(F)F)cc1)OCCCC[C@H](C)O2
inactive: [1] | [2] | [3] | [4] | [6] | [7]

C[C@H]1CCCCO[C@H](CN(C)C(=O)Nc2ccc(C(F)(F)F)cc2)[C@@H](C)CN([C@@H](C)CO)C(=O)c2cc(NS(=O)(=O)c3ccc(F)cc3)ccc2O1
inactive: [1] | [2] | [3] | [4] | [5] 19.1% [at 4.2 µM, stronger effect = lower value] | [6] | [7]

COc1ccc(CCN2C(=O)CSC2=S)cc1OC
inactive: [1] | [2] | [3] | [4] | [5] | [7]

C[C@@H]1CCCCO[C@H](CN(C)C(=O)Nc2ccc(C(F)(F)F)cc2)[C@@H](C)CN([C@@H](C)CO)C(=O)c2cc(NS(=O)(=O)c3ccc(F)cc3)ccc2O1
inactive: [1] | [2] | [3] | [4] | [5] 19.5% [at 4.2 µM, stronger effect = lower value] | [6] | [7]

C[C@H]1CN([C@@H](C)CO)C(=O)Cc2cc(NC(=O)Nc3ccc4c(c3)OCO4)ccc2O[C@@H]1CN(C)Cc1ccc(-c2ccccc2)cc1
inactive: [1] | [2] | [3] | [4] | [5] -22.8% [at 16 µM, stronger effect = lower value] | [6] | [7] | [10]

C[C@@H]1CCCCO[C@H](CN(C)Cc2ccc(Cl)c(Cl)c2)[C@H](C)CN([C@@H](C)CO)C(=O)c2cc(NC(=O)Nc3ccc(C(F)(F)F)cc3)ccc2O1
inactive: [1] | [2] | [3] | [4] | [6] | [7]

C[C@@H]1CN([C@H](C)CO)C(=O)c2cc(NS(=O)(=O)c3ccc(Cl)cc3)ccc2O[C@@H](C)CCCCO[C@H]1CN(C)Cc1ccc(Cl)c(Cl)c1
not listed: [5] | [8] | [9]
inactive: all other assays above

COc1ccc(NC(=O)N(C)C[C@H]2OCCCC[C@@H](C)Oc3ccc(NC(=O)Nc4ccc(C(F)(F)F)cc4)cc3C(=O)N([C@@H](C)CO)C[C@@H]2C)cc1
inactive: [1] | [2] | [3] | [4] | [6] | [7]

COc1ccc(S(=O)(=O)Nc2ccc3c(c2)CC(=O)N([C@H](C)CO)C[C@H](C)[C@@H](CN(C)Cc2ccc(C(F)(F)F)cc2)O3)cc1
inactive: [1] | [2] | [3] | [4] | [5] -8.3% [at 8 µM, stronger effect = lower value] | [6] | [7]

C[C@@H]1CCCCO[C@H](CN(C)C(=O)Nc2ccc(C(F)(F)F)cc2)[C@@H](C)CN([C@@H](C)CO)C(=O)c2cc(NS(=O)(=O)c3ccccc3)ccc2O1
inactive: [1] | [2] | [3] | [4] | [5] 27.6% [at 0.26 µM, stronger effect = lower value] | [6] | [7] | [10]

O=C(Nc1ccc(C(F)(F)F)cc1)Nc1ccc2c(c1)[C@H]1C[C@@H](CC(=O)N3CCc4ccccc4C3)O[C@H](CO)[C@H]1O2
inactive: [1] | [2] | [3] | [4] | [6] | [7]

O=C1/C(=C/c2cccc(Br)c2)SC(=S)N1CCC(=O)N(CCO)c1ccccc1
not listed: [8] | [9] | [10]
inactive: all other assays above

C[C@@H]1CCCCO[C@H](CN(C)Cc2ccc(Cl)c(Cl)c2)[C@@H](C)CN([C@@H](C)CO)C(=O)c2cc(NC(=O)Nc3ccc(C(F)(F)F)cc3)ccc2O1
inactive: [1] | [2] | [3] | [4] | [6] | [7]

C[C@@H]1CCCCO[C@H](CN(C)Cc2ccc3c(c2)OCO3)[C@@H](C)CN([C@@H](C)CO)C(=O)c2cc(NC(=O)Nc3ccc(C(F)(F)F)cc3)ccc2O1
inactive: [1] | [2] | [3] | [4] | [5] -12% | [6] | [7]

C[C@H]1CN([C@@H](C)CO)C(=O)c2c(c3ccccc3n2C)-c2ccccc2CO[C@@H]1CN(C)S(=O)(=O)c1cccc(F)c1
inactive: [1] | [2] | [3] | [4] | [5] -21.9% | [6] | [7]

CC(C)CC#Cc1ccc2c(c1)O[C@H](CN(C)Cc1ccc(F)cc1)[C@H](C)CN([C@H](C)CO)S2(=O)=O
inactive: [1] | [2] | [3] | [4] | [5] 38.6% [at 2.1 µM, stronger effect = lower value] | [6] | [7]
